Among the data in PubChem BioAssay are composite z-score and z-score values, retold here.

Test [1] can be described thus: compounds binding Alexa647 anti-His antibody – biochemical, small-molecule microarray, 635 nm fluorescence, artefact control for SMM control protein annotation, primary screen (AID 1128).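 Note: score merges feature fluorescence with signal-to-noise for each printed compound spot.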 The note with it: higher = more signal.
The subject of test [2] is Human papillomavirus type 1a E7 protein (residues 1-88). As to the kind of experiment: HPV1a E7 small-molecule binders, primary screen, biochemical, small-molecule microarray, residues 1-88, 635 nm (AID 1129). To be noted: small-molecule microarray binding, fluorescence 635 nm; higher = more signal.
Test [3] has as its target Focal adhesion kinase 1 (Homo sapiens) (UniProt Q05397). Description: PTK2 protein binding on printed compound slides – biochemical, small-molecule microarray, 635/667 nm fluorescence, BSA, DTT, primary screen (AID 1130).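 Note: composite of spot emission at 667 nm and signal to noise over triplicate slides.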 The note with it: 635 nm fluorescence, higher = more signal.
Test [4] relates to Fibrinogen (Alexa647-labelled). As to the kind of experiment: Alexa647-fibrinogen binding to printed small molecules – biochemical, small-molecule microarray, 635/667 nm fluorescence, artefact control for SMM control-protein annotation, profiling panel (AID 1131).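 Note: z-score merges 667 nm fluorescence with per-spot signal-to-noise over triplicate slides.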 The note with it: fibrinogen-A647 binding fluorescence, higher = more signal.
For test [5], the target named is Follistatin (Homo sapiens) (UniProt P19883). Description: FST protein binding to printed compounds – biochemical, small-molecule microarray, 635/667 nm fluorescence, primary screen (AID 1132). To be noted: 635 nm fluorescence, higher = more signal.
Chain of Follistatin (Homo sapiens) (P19883 whole entry, looked up): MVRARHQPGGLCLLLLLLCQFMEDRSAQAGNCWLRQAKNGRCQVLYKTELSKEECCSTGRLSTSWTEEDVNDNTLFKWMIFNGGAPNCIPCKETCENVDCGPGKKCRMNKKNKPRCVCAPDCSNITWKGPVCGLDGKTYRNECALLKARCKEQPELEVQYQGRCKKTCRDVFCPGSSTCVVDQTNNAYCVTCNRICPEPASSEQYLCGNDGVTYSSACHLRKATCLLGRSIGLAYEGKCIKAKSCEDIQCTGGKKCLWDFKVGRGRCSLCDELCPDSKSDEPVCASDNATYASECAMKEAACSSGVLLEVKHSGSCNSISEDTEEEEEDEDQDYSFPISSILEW
For test [6], the target named is Fibroblast growth factor 2 (Homo sapiens) (UniProt P09038). As to the kind of experiment: basic fibroblast growth factor binding to printed compounds – biochemical, small-molecule microarray, 635/667 nm fluorescence, primary screen (AID 1133). The note with it: FGF2, fluorescence 635/667, higher = more signal.
Chain of Fibroblast growth factor 2 (Homo sapiens) (P09038 whole entry, looked up): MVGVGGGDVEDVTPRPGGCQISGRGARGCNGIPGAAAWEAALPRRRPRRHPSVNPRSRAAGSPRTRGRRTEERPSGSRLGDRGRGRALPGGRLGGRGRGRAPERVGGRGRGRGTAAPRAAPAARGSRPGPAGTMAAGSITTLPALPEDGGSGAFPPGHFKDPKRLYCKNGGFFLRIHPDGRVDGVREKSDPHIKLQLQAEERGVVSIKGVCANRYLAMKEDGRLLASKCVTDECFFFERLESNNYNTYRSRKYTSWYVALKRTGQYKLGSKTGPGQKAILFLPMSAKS
A short description of test [7]: JC-1 mitochondrial potential readout, lung cancer cells – cell-based, A549, JC-1 fluorescence, basal, 24 h, 100 nL, profiling panel (AID 1138).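 Note: A549 lung adenocarcinoma cells under basal conditions with no added stimulus; test concentration not given here.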 The note with it: higher = more signal.
Another test deals with Lefty1. Description: Lefty1 protein binding to printed compounds – biochemical, small-molecule microarray, 635/667 nm fluorescence, primary screen (AID 1139). The note with it: fluorescence 635/667, higher = more signal.
For test [8], the system named is wheat germ agglutinin (Triticum aestivum), Alexa647-labelled. Description: Alexa647-WGA lectin binding to printed small molecules – biochemical, small-molecule microarray, 635/667 nm fluorescence, artefact control for SMM control-protein annotation, profiling panel (AID 1140).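 Note: score merges 667 nm feature emission with signal to noise over triplicate slides.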 The note with it: WGA-A647 binding, 635 nm fluorescence, higher = more signal.
Test [9] concerns the target Luciferin 4-monooxygenase (Photinus pyralis) (UniProt P08659). As to the kind of experiment: inhibition of purified Photinus pyralis luciferase – biochemical, luminescence, purified enzyme, 2006 set, primary screen (AID 1141).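 Note: cell-free assay with purified firefly luciferase at 100 ng per well in PBS; test concentration not given here.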 To be noted: purified firefly luciferase, SteadyGlo luminescence, 30 min; higher = more signal, called active from +8 up or from −8 down.
Test [10] relates to Wnt5a (protein binding on small-molecule microarray). Description: small molecules binding Wnt5a protein – biophysical, small-molecule microarray, 635/667 nm fluorescence, primary screen (AID 1142).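 Note: fluorescence read at 667 nm with signal to noise per printed feature.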 The note with it: 635 nm fluorescence, higher = more signal.
Test [11] in a line: ATP-based viability of Huh7 replicon cells – cell-based, CellTiter-Glo luminescence, basal, 48 h, cytotoxicity control for HCV replication inhibitor project, primary screen (AID 1143).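 Note: Huh7 hepatoma cells carrying a hepatitis C replication reporter with no stimulus; test concentration not given here.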 The note with it: higher = more signal, called active from +8 up or from −8 down.
Test [12] can be described thus: Pseudomonas biofilm growth suppression – PAO1 strain, BacTiter-Glo luminescence, LB-PBS, primary screen (AID 1144). To be noted: P. aeruginosa PAO1 biofilm, 12 h, higher = more signal.
A short description of test [13]: basal CRE-LacZ reporter activity in PC12 – cell-based, unstimulated, primary screen (AID 1145). The note with it: no forskolin, luminescence, 4.5 h, higher = more signal, called active from +8 up or from −8 down.
A short description of test [14]: forskolin-driven CRE-LacZ activity in PC12 – cell-based, CRE-LacZ reporter, forskolin-stimulated, primary screen (AID 1146).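 Note: PC12 cells with 6xCRE LacZ reporter stimulated by forskolin 10 µM; beta-galactosidase reporter signal reflecting CREB driven transcription.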 The note with it: luminescence, 4.5 h, higher = more signal, called active from +8 up or from −8 down.
The target of test [15] is Streptavidin (Streptomyces avidinii) (UniProt P22629). As to the kind of experiment: compounds binding control protein streptavidin – biophysical, small-molecule microarray, 635/667 nm fluorescence, artefact control for SMM compound annotation, primary screen (AID 1147).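 Note: signal reflects streptavidin binding to arrayed compounds as a control protein.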 To be noted: higher = more signal.
Chain of Streptavidin (Streptomyces avidinii) (P22629 whole entry, looked up): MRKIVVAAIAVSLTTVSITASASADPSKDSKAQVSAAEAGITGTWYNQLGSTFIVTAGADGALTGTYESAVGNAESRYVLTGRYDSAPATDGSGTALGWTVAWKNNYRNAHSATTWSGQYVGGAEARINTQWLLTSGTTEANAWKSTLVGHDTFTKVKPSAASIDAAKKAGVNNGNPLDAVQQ
A short description of test [16]: probe aInhba binding on compound microarray – biochemical, small-molecule microarray, 635/667 nm fluorescence, primary screen (AID 1148).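 Note: score merges 667nm spot fluorescence with signal-to-noise for antibody binding to printed compounds.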 To be noted: higher = more signal.
Test [17] deals with Torsin-1A (Homo sapiens) (UniProt O14656). As to the kind of experiment: TOR1A wild-type binding on microarray – cell lysate, small-molecule microarray, lysate, 635/667 nm, primary screen (AID 1149). The note with it: COS7 hTOR1A-WT lysate, 635 nm fluorescence, higher = more signal.
Chain of Torsin-1A (Homo sapiens) (O14656 whole entry, looked up): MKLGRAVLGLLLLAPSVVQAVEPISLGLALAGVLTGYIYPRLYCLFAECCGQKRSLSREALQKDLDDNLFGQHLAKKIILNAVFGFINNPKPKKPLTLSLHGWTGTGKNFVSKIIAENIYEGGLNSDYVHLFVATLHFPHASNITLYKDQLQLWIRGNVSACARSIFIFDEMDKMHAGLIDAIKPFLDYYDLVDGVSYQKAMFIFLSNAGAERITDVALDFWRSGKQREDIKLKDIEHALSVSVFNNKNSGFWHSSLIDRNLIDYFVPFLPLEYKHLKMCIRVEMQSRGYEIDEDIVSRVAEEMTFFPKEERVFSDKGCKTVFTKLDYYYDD
For test [18] the target is unchanged. As to the kind of experiment: torsin A mutant lysate binding on microarrays – cell lysate, small-molecule microarray, COS7 lysate, 635/667 nm fluorescence, primary screen (AID 1150).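 Note: score pools 667 nm emission and signal to noise measuring lysate protein binding.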 To be noted: COS7 hTOR1A mutant lysate, 635 nm fluorescence, higher = more signal.
For test [19], the system named is Sonic hedgehog protein (Shh). Description: Sonic hedgehog microarray binding compounds – biochemical, small-molecule microarray, 635/667 nm fluorescence, primary screen (AID 1151).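 Note: Shh protein binding to compounds spotted on small-molecule microarray slides; score combines spot fluorescence intensity with signal-to-noise across triplicate slides.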 The note with it: 635 nm fluorescence, higher = more signal.

The structures appear in SMILES notation. Activity calls are given as the source filed them. Unless noted, the rule behind the calls is not given here.

Chain of Luciferin 4-monooxygenase (Photinus pyralis) (P08659 whole entry, looked up): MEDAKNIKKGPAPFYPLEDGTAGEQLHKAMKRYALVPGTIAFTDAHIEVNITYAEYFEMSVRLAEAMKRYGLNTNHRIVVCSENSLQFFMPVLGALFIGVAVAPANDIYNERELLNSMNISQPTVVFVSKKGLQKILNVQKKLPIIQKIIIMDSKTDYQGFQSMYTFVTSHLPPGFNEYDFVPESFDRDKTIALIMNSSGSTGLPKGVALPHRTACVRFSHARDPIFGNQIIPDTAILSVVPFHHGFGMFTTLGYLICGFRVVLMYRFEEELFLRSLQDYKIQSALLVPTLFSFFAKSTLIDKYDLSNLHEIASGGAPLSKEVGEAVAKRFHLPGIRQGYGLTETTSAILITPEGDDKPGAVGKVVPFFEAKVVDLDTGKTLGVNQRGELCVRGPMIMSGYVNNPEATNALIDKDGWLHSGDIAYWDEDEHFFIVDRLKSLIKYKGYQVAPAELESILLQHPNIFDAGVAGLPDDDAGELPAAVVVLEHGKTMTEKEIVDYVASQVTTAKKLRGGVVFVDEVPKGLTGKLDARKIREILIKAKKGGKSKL
Chain of Focal adhesion kinase 1 (Homo sapiens) (Q05397 whole entry, looked up): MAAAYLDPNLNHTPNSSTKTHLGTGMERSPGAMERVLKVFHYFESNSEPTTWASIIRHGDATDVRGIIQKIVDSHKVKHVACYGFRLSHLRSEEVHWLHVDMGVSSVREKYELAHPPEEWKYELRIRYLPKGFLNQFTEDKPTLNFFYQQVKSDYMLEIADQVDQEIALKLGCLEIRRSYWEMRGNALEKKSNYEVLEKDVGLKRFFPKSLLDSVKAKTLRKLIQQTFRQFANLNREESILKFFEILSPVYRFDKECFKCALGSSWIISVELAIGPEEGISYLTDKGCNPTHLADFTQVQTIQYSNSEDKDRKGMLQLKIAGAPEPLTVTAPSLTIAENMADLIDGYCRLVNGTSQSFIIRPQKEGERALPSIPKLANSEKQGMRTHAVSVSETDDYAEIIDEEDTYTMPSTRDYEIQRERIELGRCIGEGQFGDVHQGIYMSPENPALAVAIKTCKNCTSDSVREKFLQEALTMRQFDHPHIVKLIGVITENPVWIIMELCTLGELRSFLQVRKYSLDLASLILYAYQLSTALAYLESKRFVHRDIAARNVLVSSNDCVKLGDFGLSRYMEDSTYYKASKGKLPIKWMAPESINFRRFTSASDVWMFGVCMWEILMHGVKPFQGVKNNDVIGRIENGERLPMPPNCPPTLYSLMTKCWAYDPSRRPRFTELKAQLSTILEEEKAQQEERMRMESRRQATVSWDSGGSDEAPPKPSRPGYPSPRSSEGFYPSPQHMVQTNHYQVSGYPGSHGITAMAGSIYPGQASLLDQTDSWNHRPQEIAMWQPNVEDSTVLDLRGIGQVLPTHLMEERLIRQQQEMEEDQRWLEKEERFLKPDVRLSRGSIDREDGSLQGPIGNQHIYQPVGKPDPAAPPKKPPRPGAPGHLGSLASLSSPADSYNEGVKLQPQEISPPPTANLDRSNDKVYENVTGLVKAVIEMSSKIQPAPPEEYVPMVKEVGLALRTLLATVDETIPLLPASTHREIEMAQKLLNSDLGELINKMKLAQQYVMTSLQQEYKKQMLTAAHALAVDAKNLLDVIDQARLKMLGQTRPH

In the case of `O=C(OCc1ccccc1)C1=CCC2c3[nH]c4ccccc4c3C(=O)C1N2S(=O)(=O)c1ccccc1[N+](=O)[O-]` (stereo not given), the composite z-score was 1.28 in test [1]; 1.26 in test [2]; -0.134 in test [3]; 0.906 in [4]; 1.11 in test [5]; 0.491 in test [6]. The composite z-score in the test with Lefty1 turned out to be 0.5; in test [8] it was 0.743; in test [10] it was 0.794; in test [15], 0.745; in test [16], 0.11; with Torsin-1A (Homo sapiens) [17], 0.498. The composite z-score with Torsin-1A (Homo sapiens) [18] amounted to 0.497; in test [19], 0.488. Moreover, the z-score in [7] was -2.71; in [9], 0.895 (inactive); in test [11] it was -1.26 (inactive); in test [12] it was -0.00859 (inactive); in test [13], -0.0137 (inactive); in test [14], -0.451 (inactive).

Take `COCCOC(=O)N1C(=O)[C@@]2(c3cc(C#Cc4ccc(OC)cc4)ccc31)[C@H](c1ccc(O)cc1)N1[C@H](c3ccccc3)[C@H](c3ccccc3)OC(=O)[C@H]1[C@@H]2C(=O)N1CCc2cc(OC)c(OC)cc2C1`: the composite z-score in [1] came out at 0.744; in test [2], 0.7; in test [3], 1.02; in test [4], 0.935; in [5] it was 1.02; in test [6], 0.413. For the same molecule, the composite z-score came out at 0.785 with Lefty1; 0.555 in test [8]; 0.164 in test [10]; 1.25 in test [15]; 0.0317 in test [16]; 0.807 in the test with Torsin-1A (Homo sapiens) [17]. Further, the results for the composite z-score (with Torsin-1A (Homo sapiens) [18]; in test [19]) were 0.964 and 0.643, respectively. Further, the z-score in test [7] is -0.734; in test [9] it was 0.644 (inactive); in test [11], -1.93 (inactive); in [12], -1.57 (inactive); in test [13], -1.42 (inactive); in test [14] it was -0.397 (inactive).

For `COC(=O)[C@@]1(CCC(=O)OC(C)(C)C)N=C(c2ccc(OCCCO)cc2)O[C@H]1c1ccccc1N=[N+]=[N-]`, the composite z-score in test [1] came to 0.421; in test [2], 1.17; in test [3], 0.723; in [4], 0.942; in [5], 1.24; in test [6], 0.0436. Moreover, the composite z-score with Lefty1 was 0.303; in [8], 0.658; in test [10] it was 0.174; in test [15], -0.0572; in test [16] it was -0.101; in the test with Torsin-1A (Homo sapiens) [17] it was -0.184. The composite z-score in the test with Torsin-1A (Homo sapiens) [18] is -0.143; in [19], 0.696. Further, the z-score was 1.01 in test [7]; -7.29 (inactive) in test [9]; -4.35 (inactive) in test [11]; -0.656 (inactive) in test [12]; 2.68 (inactive) in [13]; -1.21 (inactive) in test [14].

With `C[N+](C)(C)CCCC[C@@H]1NC(=O)[C@H]2C[C@@H](C(=O)NCCCCCCNC(=O)CS)[C@@H](c3cccc(OCCO)c3)N2C1=O`, the composite z-score is 1.03 in [1]; -0.945 in test [2]; 0.434 in [3]; -1.56 in [4]; 0.897 in [5]; 0.885 in test [6]. In addition, the composite z-score in the test on Lefty1 was -1.36; in test [8], 0.396; in test [10], -0.298; in test [15], -0.667; in [16] it was -0.21; with Torsin-1A (Homo sapiens) [17], -0.182. Also, the composite z-score in the test with Torsin-1A (Homo sapiens) [18] was -0.14; in test [19], -0.396. The z-score in test [7] is -0.32; in test [9], -0.252 (inactive); in test [11], 0.2 (inactive); in test [12] it was -0.635 (inactive); in test [13], -0.683 (inactive); in test [14], 0.0114 (inactive).

Regarding `COc1cc2c(cc1OC)CN(C(=O)[C@@H]1[C@H]3C(=O)O[C@H](c4ccccc4)[C@H](c4ccccc4)N3[C@H](c3ccccc3OCCO)[C@@]13C(=O)Nc1ccc(C#CCCO)cc13)CC2`, the composite z-score in test [1] came out at 1.94; in test [2], 1.15; in test [3], 0.222; in test [4], 0.966; in test [5], 1.27; in [6], 0.409. The composite z-score in the test on Lefty1 stood at 0.904; in test [8], 0.988; in test [10] it was 0.283; in test [15], 0.442; in test [16], 0.196; with Torsin-1A (Homo sapiens) [17], 0.0499. For the same molecule, the composite z-score in the test with Torsin-1A (Homo sapiens) [18] worked out at 0.344; in test [19], 1.13. Further, the z-score in test [7] is -0.426; in test [9], -0.785 (inactive); in [11], -1.65 (inactive); in test [12], 0.219 (inactive); in test [13], 0.505 (inactive); in test [14], -0.988 (inactive).
